Source: PubChem (Broad Institute)
Mtb BioA inh = inhibitors of Mycobacterium tuberculosis BioA enzyme. purified M. tuberculosis BioA enzyme, plate reader. inhibition, % at 9.99 µM. actives 0.096% (n = 360,000); in the data active means inhibition above about 40%; inconclusive means no clear call, values can overlap the other calls
PrP 5UTR inh = inhibition of PrP 5' UTR reporter expression. cell-based PrP 5' UTR mRNA reporter, plate reader. inhibition, % (test concentration not listed). actives 0.35% (n = 340,000). AID 488862; in the data active means inhibition above about 52%
Y pestis TopoI = Y. pestis Topo-I inhibition via cleavage products. Y. pestis Topo-I cleavage product accumulation, plate reader. activity, % at 10 µM. actives 0.064% (n = 360,000). AID 504884; in the data active means activity above about 50%, passing the limit was not always enough; inconclusive means no clear call, values can overlap the other calls
FadD28 binding = M. tuberculosis FadD28 bisubstrate binding inhibition; FadD28 bisubstrate probe binding, fluorescence polarization; inhibition, % at 12.5 µM; actives 0.22% (n = 360,000); in the data active means inhibition above about 8.5%, passing the limit was not always enough; inconclusive means no clear call, values can overlap the other calls
PfHsp40 rescue = compounds rescuing yeast from Plasmodium falciparum HSP40 toxicity | S. cerevisiae expressing PfHsp40, growth rescue, ATP luminescence | growth rescue, % at 12.5 µM | actives 0.68% (n = 340,000); in the data active means growth rescue above about 28%, passing the limit was not always enough; inconclusive means no clear call, values can overlap the other calls;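 further: yeast W303a lacking pdr1 and pdr3 grown in galactose medium; growth measured after three days at 30 °C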
PrP UTR cherry = prion 5' UTR mRNA inhibition, cherry-pick retest; actives 48% (n = 1,100); shares compounds with PrP 5UTR inh; AID 504592; cell-based prion protein 5' UTR reporter, plate reader; inhibition, % at 2.5 µM; in the data active means inhibition above about 54%; inconclusive means no clear call, values can overlap the other calls
Of the large screens only hits and unclear results are named; the others gave an inactive call (follow-up assays come after a bar, where shown); ! = not active in a repeat. This is a sample that favours compounds with a hit; in the whole collection about 1.1% have one here.

O=C(c1cc(S(=O)(=O)NCc2ccco2)ccc1Br)N1CCOCC1	PrP 5UTR inh 79.2 | PrP UTR cherry inactive
C[C@]12CC[C@H](O)C[C@H]1CC[C@@H]1[C@@H]2CC[C@]2(C)[C@@H](C3=CC(=O)OC3)CC[C@]12O	PrP 5UTR inh 77 | PrP UTR cherry 84
O=C(Nc1ccc([N+](=O)[O-])cc1)C(=O)Nc1cccc(C(=O)O)c1	PrP 5UTR inh 88.0 | PrP UTR cherry 92.3
O=C(O)c1cc(NC(=O)c2ccc([N+](=O)[O-])cc2)cc(NC(=O)c2ccc([N+](=O)[O-])cc2)c1	none
CC(C)NC(=O)N1[C@@H](CO)[C@H](c2ccccc2)[C@@H]1CN(C)C(=O)c1ccncc1	none (no result: PrP 5UTR inh, Y pestis TopoI, FadD28 binding, PfHsp40 rescue)
COc1ccc(C(=O)Nc2nc3ccccc3s2)c(OC)c1	PrP 5UTR inh 95 | PrP UTR cherry 95
CC12CCC(O)CC1CCC1C2CCC2(C)C(C3=CC(=O)OC3)CCC12O (configuration not stated)	PrP 5UTR inh 79 (no result: Mtb BioA inh) | PrP UTR cherry 82
CC(C)c1ccc(NC(=S)Nc2ccc(OC(F)(F)F)cc2)cc1	none (no result: Mtb BioA inh)
O=C(Cc1ccc(Cl)cc1)Nc1ccc(C(=O)N2CCOCC2)cc1	PrP 5UTR inh 63 (no result: Mtb BioA inh) | PrP UTR cherry inactive
CC(C)c1ccc(/C=N/Nc2ccc(C(=O)O)cc2)cc1	PrP 5UTR inh 63.4 (no result: Mtb BioA inh) | PrP UTR cherry inactive
CC(C)n1c(NCCO)nc2ccccc21	PfHsp40 rescue inconclusive (no result: Mtb BioA inh)
CCOc1ccc(C(=O)NC(=S)Nc2cccc(S(=O)(=O)NC3=NCCC3)c2)cc1	PrP 5UTR inh 54.3 (no result: Mtb BioA inh) | PrP UTR cherry inconclusive
COc1ccc(S(=O)(=O)NCc2ccco2)cc1C(=O)N1CCOCC1	none
C[C@@H]1Cc2c(O)c(O)cc(O)c2C(=O)O1	none
CCOc1ccc(OCC(=O)Nc2cccc(S(=O)(=O)NC3=NCCC3)c2)cc1	none
C[C@@H]1CCCCO[C@H](CN(C)S(=O)(=O)c2ccc(F)cc2)[C@H](C)CN([C@H](C)CO)C(=O)c2cc(NS(=O)(=O)c3ccccc3)ccc2O1	none (no result: PrP 5UTR inh, Y pestis TopoI, FadD28 binding, PfHsp40 rescue)
O=c1oc2ccccc2c2c1cnc1ccccc12	PrP 5UTR inh 64 | PrP UTR cherry inactive
CC12CC[C@H]3[C@@H](CCC4(O)C[C@H](O)CCC34/C=N/NC(=O)Cc3ccccc3)C1(O)CCC2C1=CC(=O)OC1 (some centres not stated)	none
CCCN=C(C)c1c(-c2ccccc2)[nH]n(-c2nc3ccccc3s2)c1=O	none (no result: Mtb BioA inh)
CCCCC(c1nnnn1CC1CCCO1)N1CCN(Cc2ccccc2)CC1 (configuration not stated)	none
O=C1N(c2ccccc2)C[C@@H]2C[C@@H](c3cc4ccccc4o3)N3CCC[C@@]123	PrP 5UTR inh 58.7 (no result: Mtb BioA inh) | PrP UTR cherry 73.6
CC(C)(C)C(=O)Nc1ccc(NC(=O)c2ccco2)nc1	PrP 5UTR inh 88 | PrP UTR cherry 94
COc1ccc(S(=O)(=O)Nc2ccc3c(c2)CC(=O)N([C@H](C)CO)C[C@@H](C)[C@@H](CN(C)S(=O)(=O)c2c(C)noc2C)O3)cc1	none (no result: PrP 5UTR inh, Y pestis TopoI, FadD28 binding, PfHsp40 rescue)
CCOc1ccc(/C=C2/SC(=S)N(CCC(=O)Nc3ccc(C(=O)O)cc3)C2=O)cc1	none
Cc1cccc(-n2ncc3c(N(CCO)CCO)ncnc32)c1	none
c1ccc(-c2nc(-c3ccncc3)no2)cc1	none
C[C@H]1CN([C@@H](C)CO)C(=O)c2cc(NC(=O)Nc3ccc(F)cc3)ccc2O[C@H]1CN(C)Cc1ccc(-c2ccccc2)cc1	none (no result: PrP 5UTR inh, Y pestis TopoI, FadD28 binding, PfHsp40 rescue)
COc1ccc(/C=N/Nc2nnc(C)n2N)cc1OC	PrP 5UTR inh 76 | PrP UTR cherry inactive
COC(=O)C(O)(c1ccc(N(C)C)cc1)C(F)(F)F (configuration not stated)	PrP 5UTR inh 66 | PrP UTR cherry inactive
CCCNC(=O)c1ccc2c(=O)c(O)c(-c3ccc(C)cc3)[nH]c2c1	none
Cc1ccccc1NC(=S)Nc1cccc2cnccc12	none
N#CC1=C(N)Oc2c(ccc3ccccc23)C1c1ccsc1 (configuration not stated)	PrP 5UTR inh 77 | PrP UTR cherry 88
Nc1nc(-c2ccc(NC(=O)c3ccco3)cc2)cs1	PrP 5UTR inh 67 | PrP UTR cherry inactive
Cc1csc2ncc(C(=O)Nc3ccccc3F)c(=O)n12	none
CCc1ccn2cc(-c3cc(-c4ccccc4)no3)nc2c1	PrP 5UTR inh 71 | PrP UTR cherry 82
